This is an account of results in PubChem BioAssay.

A short description of assay [1]: small molecules captured by biotinylated probe aFSTL3 – biochemical, small-molecule microarray, fluorescence 635/667, stem cell growth factor project, primary screen (AID 1064).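 Note: measures binding of the biotinylated anti-FSTL3 antibody to printed compounds.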 To be noted: higher = more signal.
Assay [2] is described as follows: binders from COS7 lysate, DM2A8 probe, primary screen, torsin A project, cell lysate, small-molecule microarray, fluorescence 635/667 (AID 1065). To be noted: higher = more signal, COS7 lysate expressing mutant human TOR1A.
A short description of assay [3]: small molecules captured by biotinylated probe aFGF2 – biochemical, small-molecule microarray, fluorescence 635/667, stem cell growth factor project, primary screen (AID 1067).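 Note: measures binding of biotinylated aFGF2 protein to printed compounds on slides; z-score merges feature fluorescence and signal-to-noise across triplicate slides.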 To be noted: higher = more signal.
Assay [4] in a line: small molecules captured by biotinylated probe aFGF10 – biochemical, small-molecule microarray, fluorescence 635/667, stem cell growth factor project, primary screen (AID 1071).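 Note: score merges 667 nm spot intensity and signal to noise from triplicate slides.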 The note with it: higher = more signal.
Assay [5] deals with Neurogenic locus notch homolog protein 2 (Homo sapiens) (UniProt Q04721). Briefly: small molecules binding Notch2 protein – biochemical, small-molecule microarray, 635 nm fluorescence, stem cell growth factors, primary screen (AID 1073). To be noted: higher = more signal.
Assay [6] has as its target Pro-neuregulin-1, membrane-bound isoform (Homo sapiens) (UniProt Q02297). The assay is described as follows: small molecules binding neuregulin-1 protein – biochemical, small-molecule microarray, fluorescence 635/667, psychiatric disease protein project, primary screen (AID 1075).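 Note: score combines 667 nm spot fluorescence with signal to noise.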 The note with it: NRG1 binding, 635 nm fluorescence, higher = more signal.
For assay [7], the system named is Neuregulin-1 EGF-like domain. The assay is described as follows: small molecules binding NRG1 EGF domain – biochemical, small-molecule microarray, 635 nm fluorescence, primary screen (AID 1081).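 Note: binding of the protein to compounds printed on small-molecule microarray slides.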 To be noted: higher = more signal.
Assay [8] in a line: FRG1 expression reporter modulators in myotubes – cell-based, C2C12 myotubes, firefly/Renilla luciferase, luminescence, FRG1 inhibition for FSHD, primary screen (AID 1084). The note with it: FRG1 promoter luciferase, higher = more signal, called active from +8 up or from −8 down.
Assay [9] is described as follows: small molecules captured by biotinylated probe aFST – biochemical, small-molecule microarray, fluorescence 635/667, stem cell growth factor project, primary screen (AID 1086).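 Note: score merges 667 nm fluorescence with signal-to-noise of each printed compound spot.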 The note with it: higher = more signal.
Assay [10] can be described thus: binders of probe aHhip on microarray, primary screen, stem cell growth factor project, biochemical, small-molecule microarray, fluorescence 635/667 (AID 1087).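 Note: score merges spot fluorescence at 667nm with spot signal to noise ratio.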 To be noted: higher = more signal.

Calls of active or inactive are those of the source.

Sequence of Neurogenic locus notch homolog protein 2 (Homo sapiens) (Q04721 whole entry, looked up, canonical isoform): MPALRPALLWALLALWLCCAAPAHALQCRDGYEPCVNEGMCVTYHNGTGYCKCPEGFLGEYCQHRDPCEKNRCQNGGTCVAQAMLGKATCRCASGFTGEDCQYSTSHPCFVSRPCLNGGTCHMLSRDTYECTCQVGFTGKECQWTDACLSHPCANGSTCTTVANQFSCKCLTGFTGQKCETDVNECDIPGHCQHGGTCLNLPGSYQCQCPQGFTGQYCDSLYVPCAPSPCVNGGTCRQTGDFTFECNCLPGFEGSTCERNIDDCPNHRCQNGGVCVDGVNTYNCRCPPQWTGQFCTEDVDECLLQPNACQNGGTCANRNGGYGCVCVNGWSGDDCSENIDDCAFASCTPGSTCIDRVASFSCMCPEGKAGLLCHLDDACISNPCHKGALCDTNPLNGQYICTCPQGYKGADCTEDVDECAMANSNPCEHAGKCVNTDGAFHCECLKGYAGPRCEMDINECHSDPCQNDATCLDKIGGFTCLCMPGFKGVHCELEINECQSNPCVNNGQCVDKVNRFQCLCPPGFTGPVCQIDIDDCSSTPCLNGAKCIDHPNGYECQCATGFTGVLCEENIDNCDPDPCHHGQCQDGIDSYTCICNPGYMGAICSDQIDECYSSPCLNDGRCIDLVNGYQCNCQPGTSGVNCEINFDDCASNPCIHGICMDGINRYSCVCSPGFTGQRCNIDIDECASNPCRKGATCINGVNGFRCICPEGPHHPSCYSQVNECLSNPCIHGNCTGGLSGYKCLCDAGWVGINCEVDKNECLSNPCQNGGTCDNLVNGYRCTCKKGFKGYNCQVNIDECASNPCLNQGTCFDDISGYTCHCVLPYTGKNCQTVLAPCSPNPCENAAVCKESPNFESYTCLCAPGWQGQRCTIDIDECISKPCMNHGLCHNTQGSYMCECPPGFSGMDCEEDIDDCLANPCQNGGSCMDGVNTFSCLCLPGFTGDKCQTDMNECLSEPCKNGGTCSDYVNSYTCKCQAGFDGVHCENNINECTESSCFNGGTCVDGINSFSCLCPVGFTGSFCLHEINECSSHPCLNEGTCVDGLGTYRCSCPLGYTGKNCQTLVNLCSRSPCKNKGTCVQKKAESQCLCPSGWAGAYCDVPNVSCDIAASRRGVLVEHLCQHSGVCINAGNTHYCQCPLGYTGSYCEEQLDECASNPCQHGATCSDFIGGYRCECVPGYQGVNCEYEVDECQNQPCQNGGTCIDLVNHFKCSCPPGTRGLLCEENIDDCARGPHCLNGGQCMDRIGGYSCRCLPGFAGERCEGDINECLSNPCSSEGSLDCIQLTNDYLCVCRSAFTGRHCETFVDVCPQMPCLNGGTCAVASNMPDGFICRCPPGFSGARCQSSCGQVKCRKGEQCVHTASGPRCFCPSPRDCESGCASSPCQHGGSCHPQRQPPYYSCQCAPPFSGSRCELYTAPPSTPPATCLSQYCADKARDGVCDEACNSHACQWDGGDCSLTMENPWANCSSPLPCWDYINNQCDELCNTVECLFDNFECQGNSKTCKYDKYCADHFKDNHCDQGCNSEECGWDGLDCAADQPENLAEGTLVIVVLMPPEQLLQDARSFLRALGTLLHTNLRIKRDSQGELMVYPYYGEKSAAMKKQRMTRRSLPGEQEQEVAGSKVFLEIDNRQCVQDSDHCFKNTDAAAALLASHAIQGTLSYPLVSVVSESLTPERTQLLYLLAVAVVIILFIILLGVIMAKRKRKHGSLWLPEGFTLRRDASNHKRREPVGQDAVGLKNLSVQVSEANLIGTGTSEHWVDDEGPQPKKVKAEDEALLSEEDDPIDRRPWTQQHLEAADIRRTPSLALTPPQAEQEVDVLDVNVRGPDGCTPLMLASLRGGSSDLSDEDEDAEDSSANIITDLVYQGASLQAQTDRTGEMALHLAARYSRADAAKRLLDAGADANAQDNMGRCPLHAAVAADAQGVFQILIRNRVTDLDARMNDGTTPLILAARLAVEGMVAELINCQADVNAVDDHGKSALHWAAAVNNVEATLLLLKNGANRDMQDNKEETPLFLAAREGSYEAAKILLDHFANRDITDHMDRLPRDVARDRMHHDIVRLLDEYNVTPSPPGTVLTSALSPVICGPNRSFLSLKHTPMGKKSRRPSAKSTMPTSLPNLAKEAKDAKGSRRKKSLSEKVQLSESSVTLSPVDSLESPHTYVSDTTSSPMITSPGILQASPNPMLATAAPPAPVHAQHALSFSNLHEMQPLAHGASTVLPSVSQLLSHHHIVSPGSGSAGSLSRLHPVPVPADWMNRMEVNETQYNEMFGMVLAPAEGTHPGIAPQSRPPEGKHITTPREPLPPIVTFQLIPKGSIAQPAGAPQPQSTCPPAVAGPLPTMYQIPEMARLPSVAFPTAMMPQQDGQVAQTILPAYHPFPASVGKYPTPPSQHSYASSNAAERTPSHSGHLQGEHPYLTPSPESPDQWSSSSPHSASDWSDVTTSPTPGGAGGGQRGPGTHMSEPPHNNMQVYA
Sequence of Pro-neuregulin-1, membrane-bound isoform (Homo sapiens) (Q02297 whole entry, looked up, the tested form may be a part, canonical isoform): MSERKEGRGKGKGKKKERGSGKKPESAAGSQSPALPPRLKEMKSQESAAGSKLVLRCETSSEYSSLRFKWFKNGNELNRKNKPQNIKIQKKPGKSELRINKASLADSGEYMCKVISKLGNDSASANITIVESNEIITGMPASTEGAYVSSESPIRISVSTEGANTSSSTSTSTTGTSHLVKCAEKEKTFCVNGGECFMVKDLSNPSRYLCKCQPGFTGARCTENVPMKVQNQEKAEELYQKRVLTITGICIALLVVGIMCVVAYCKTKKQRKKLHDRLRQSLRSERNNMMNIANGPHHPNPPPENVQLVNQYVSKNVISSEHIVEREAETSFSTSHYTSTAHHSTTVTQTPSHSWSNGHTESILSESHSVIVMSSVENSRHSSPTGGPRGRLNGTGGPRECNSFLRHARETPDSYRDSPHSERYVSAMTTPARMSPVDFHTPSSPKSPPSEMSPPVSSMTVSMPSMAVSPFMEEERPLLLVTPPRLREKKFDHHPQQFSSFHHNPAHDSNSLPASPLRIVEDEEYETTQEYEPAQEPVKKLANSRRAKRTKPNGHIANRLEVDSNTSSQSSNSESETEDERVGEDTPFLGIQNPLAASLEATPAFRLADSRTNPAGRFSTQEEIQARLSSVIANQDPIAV

For `CC1CC/C=C\[C@H]2OC34C=CCN(c5ccc(Cl)cc5)C(=O)[C@H]3N(CCO)C(=O)[C@]4(C)C2C(=O)O1` (stereo not given in full), the composite z-score in assay [1] was 0.359; in [2], 0.0741; in [3], -0.12; in [4], -0.472; in assay [5], -0.749; in [6] it was 0.93. Moreover, the composite z-score in [7] is 0.842; in [9] it was -0.448; in assay [10] it was -0.106. Besides, the z-score in assay [8] is -0.39 (inactive).

Take `CN(C)CCCNC(=O)[C@@]1(c2ccc([N+](=O)[O-])cc2)CC(=O)N(C2CCCCC2)[C@@H]1c1ccc(CO)cc1I`: the composite z-score in assay [1] is 0.284; in assay [2] it was 1.05; in assay [3], -0.087; in [4] it was -0.0752; in [5] it was -0.0551; in [6] it was 0.314. In addition, the composite z-score in assay [7] was 1.34; in assay [9], -0.364; in assay [10] it was -0.266. In assay [8], the z-score was -0.635 (inactive).

For the compound `COc1cc2c(cc1OC)CN(C(=O)[C@H]1[C@@H]3C(=O)O[C@@H](c4ccccc4)[C@@H](c4ccccc4)N3[C@@H](c3ccc(O)cc3)[C@]13C(=O)Nc1ccc(C#CCNC(N)=O)cc13)CC2`, the composite z-score in assay [1] was -0.297; in [2], 0.0737; in assay [3], -0.0473; in [4] it was 0.689; in [5] it was -0.0344; in [6], 0.404. Further, the values for the composite z-score in assay [7], in assay [9] and in assay [10] were 0.37, 0.135 and 0.0854, respectively. For the same compound, the z-score in assay [8] was 0.297 (inactive).

Turning to `O=C1c2ccccc2[C@@]2(Cc3ccccc3N(CC(F)(F)F)C2=O)[C@H](c2ccc(CO)cc2)N1Cc1ccccc1Cl`, the composite z-score in assay [1] was -0.351; in [2], -0.112; in assay [3], -0.147; in [4], -0.0091; in [5] it was 0.0933; in assay [6], -0.0415. Besides, the values for the composite z-score in [7], in [9] and in assay [10] were 0.222, -0.121 and -0.226, respectively. In [8], the z-score was -0.163 (inactive).

Turning to `NCCCCCNC(=O)[C@@H]1C[C@@H]2C(=O)NCC(=O)N2[C@@H]1c1ccc(O)cc1`, the composite z-score in assay [1] is -0.293; in [2], 0.304; in assay [3] it was -0.129; in assay [4] it was 0.975; in assay [5] it was -0.195; in [6], 0.817. In addition, the composite z-score in [7] is 1.25; in assay [9], -0.107; in assay [10], -0.0994. For the same compound, the z-score in assay [8] is 0.117 (inactive).

For `CN(C)C(=O)[C@@]1(Cc2ccccc2)N=C(c2ccc(OCCCO)cc2)O[C@H]1c1ccccc1N=[N+]=[N-]`, the composite z-score was 0.0567 in [1]; -0.204 in assay [2]; 0.061 in assay [3]; 0.64 in assay [4]; 1.55 in assay [5]; 1.56 in [6]. Moreover, the figures for the composite z-score in [7], in [9] and in assay [10] were 1.12, 1.69 and -0.353, respectively. Moreover, the z-score in assay [8] was -1.66 (inactive).

For the compound `COC(=O)[C@@]1(Cc2ccc(OC)cc2)[C@H]2c3cc(C(=O)N(C)C)n(CCN4CNCC4=O)c3C[C@H]2CN1C(=O)c1ccccc1`, the composite z-score was 0.39 in [1]; 1.47 in assay [2]; 0.0432 in assay [3]; -0.0075 in assay [4]; 1.27 in assay [5]; 1.51 in assay [6]. In addition, the composite z-score is 1.3 in [7], 0.384 in assay [9] and 0.983 in assay [10]. The z-score in [8] was 0.124 (inactive).

With `O=C1C[C@]2(c3ccc([N+](=O)[O-])cc3)C(=O)N(CCN3CCOCC3)c3cc(CO)ccc3[C@H]2N1C1CCCCC1`, the composite z-score in assay [1] was 0.526; in assay [2], -0.808; in [3] it was -0.162; in assay [4], -0.212; in assay [5], -0.309; in [6] it was 1.37. The composite z-score in [7] is -0.251; in assay [9] it was 0.105; in assay [10] it was -0.121. The z-score in assay [8] was -1.88 (inactive).

For the compound `CCOC1=C2C(CN(S(=O)(=O)c3ccc(C)cc3)C2c2ccc(C)cc2)C2C(=O)N(c3ccccc3)C(=O)C2C1` (stereo not given), the composite z-score is -0.208 in [1]; -0.155 in [2]; -0.0074 in assay [3]; 0.347 in [4]; 1.25 in [5]; 0.752 in [6]. The composite z-score in assay [7] is 1.03; in [9], 0.585; in assay [10], -0.0618. For the same compound, in assay [8], the z-score was -0.62 (inactive).

For `COc1ccc(CCNC(=O)[C@@]2(C)c3ccccc3C(=O)N(Cc3cc(F)cc(C(F)(F)F)c3)[C@H]2c2ccc(CO)cc2)cc1`, the composite z-score in assay [1] was 0.498; in [2], -0.518; in assay [3] it was 0.0046; in assay [4] it was -0.23; in assay [5] it was 0.146; in assay [6], 0.499. In addition, the composite z-score is 0.969 in assay [7], -0.247 in assay [9] and 0.156 in assay [10]. Also, the z-score in [8] is -3.42 (inactive).

For `CC1CC/C=C\[C@H]2OC34C=CCN(Cn5nnc6ccccc65)C(=O)[C@H]3N(C(CO)C(C)C)C(=O)[C@@H]4C2C(=O)O1` (stereo not given in full), the composite z-score in assay [1] was 0.0351; in assay [2] it was -0.804; in assay [3], -0.175; in [4], -0.266; in assay [5] it was 0.145; in assay [6], 1.22. Besides, the composite z-score in [7] was 1.42; in [9] it was -0.314; in [10], 0.0505. In assay [8], the z-score was 0.298 (inactive).

In the case of `COc1ccc(C#Cc2ccc3c(c2)[C@]2(C(=O)N3)[C@H](c3ccccc3OCCO)N3[C@H](c4ccccc4)[C@H](c4ccccc4)OC(=O)[C@H]3[C@@H]2C(=O)O)cc1`, the composite z-score in assay [1] is -0.377; in assay [2], 0.424; in assay [3], 0.0406; in [4], 1.16; in assay [5], 1.34; in assay [6] it was 1.74. Besides, the composite z-score in assay [7] is 1.28; in assay [9], 0.336; in assay [10], 0.132. Also, the z-score in [8] was -0.0646 (inactive).

Regarding `O=C(NCc1ccccc1)[C@@]1(Cc2ccccc2)N=C(c2ccc(OCCCO)cc2)O[C@H]1c1ccccc1`, the composite z-score in [1] amounted to 0.398; in assay [2], 1.92; in [3], 0.0557; in [4], 0.177; in assay [5], 1.56; in assay [6], 1.76. The composite z-score in assay [7] is 1.05; in assay [9] it was 1.07; in [10], -0.201. Moreover, the z-score in assay [8] is -2.23 (inactive).

For the compound `CCCCCN1CC=CC23O[C@@H]4/C=C\CCCOC(=O)C4[C@H]2C(=O)N(C(CO)C(C)C)[C@@H]3C1=O` (stereo not given in full), the composite z-score in [1] was -0.101; in [2], -0.856; in assay [3], -0.103; in assay [4], -0.106; in assay [5], -0.65; in assay [6], -0.583. The results for the composite z-score in assay [7], in assay [9] and in [10] were 1.52, -0.384 and 0.0854, respectively. For the same compound, in assay [8], the z-score was -0.196 (inactive).

As for `C#CCNC(=O)[C@H](Cc1ccccc1)NC(=O)CCC(=O)O`, the composite z-score is -0.0733 in [1]; -0.267 in assay [2]; -0.158 in [3]; -0.704 in assay [4]; -1.46 in assay [5]; -0.592 in assay [6]. Further, the composite z-score in [7] is -0.33; in assay [9], 1.03; in [10], -0.0994. In addition, the z-score in assay [8] was 0.338 (inactive).

With `[N-]=[N+]=NCc1ccccc1C[C@@]1(C(=O)NCC(O)CO)N=C(c2ccc(OCCCO)cc2)O[C@@H]1c1ccccc1N=[N+]=[N-]` (stereo not given in full), the composite z-score was 0.516 in assay [1]; -0.133 in assay [2]; 0.0109 in assay [3]; 0.451 in assay [4]; 0.669 in assay [5]; 1.78 in assay [6]. Moreover, the composite z-score in [7] stood at 1; in assay [9], 1.66; in assay [10], 0.0139. The z-score in [8] is -0.755 (inactive).
